An excerpt weighted towards active compounds, which were near 10% of everything screened.
JMJD2A Tudor: JMJD2A Tudor domain (human) inhibition; AlphaScreen JMJD2A-Tudor / H3K4me3 peptide binding; hit rate 4.4% among 390,000; Potency, µM (highest dose often 114 µM), for the others: at the highest dose activity change, negative = inhibition, most hits filed as inhibitors; note: potency is the fitted concentration of half-maximal effect; % is set by controls: 0 for no effect and ±100 for the full control effect; nearly all actives have a fitted effect of over 50% in size
CtBP-E1A blk: CtBP/E1A binding inhibition; AlphaScreen GST-E1A/His-CtBP binding, 1536-well; stronger effect = lower value; activity change, % (test concentration not listed); hit rate 0.49% among 340,000; AID 651724; in the data active = activity change below about -65%; inconclusive = mostly about -30% to -63%; note: % is set by controls: 0 for no effect and ±100 for the full control effect
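Steps: dispense buffer (Tris pH 8.0, NaCl 300 mM, TCEP 1 mM, BSA, Tween 20); add 5X protein mix (GST-E1A, His-CtBP, 125 nM each); pin 23 nL compound; 2 h at 37 °C, dark; add 5X beads (50 ug/mL); 1 h; read.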
BAZ2B block: BAZ2B (human) inhibition | Q9UIF8 | hit rate 4.4% among 360,000 | AlphaScreen BAZ2B-H3K14Ac peptide displacement | Potency, µM (series often up to 114 µM), inactives show top-dose activity change, negative = inhibition, most hits filed as inhibitors; note: potency is the fitted concentration of half-maximal effect; % is set by controls: 0 for no effect and ±100 for the full control effect; nearly all actives have a fitted effect of over 60% in size
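AlphaScreen displacement of biotin-H3(5-23)K14Ac peptide (50 nM final) from BAZ2B (50 nM final) in PBS pH 7.4, 0.01% Tween-20; complex preformed 30 min RT, then compounds (top 110 uM) 30 min RT, beads 20 min dark.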
Six1-Eya2 blk: blocks human Six1 binding to Eya2 | activity change, % (concentration not given with the values) | Q15475+O00167 | hit rate 0.56% among 360,000 | AlphaScreen GST-Six1/His-Eya2 binding, biochemical; stronger effect = lower value; in the data active = activity change below about -65%; inconclusive = mostly about -30% to -63%; note: % is set by controls: 0 for no effect and ±100 for the full control effect
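Six1/Eya2 binding was read as AlphaScreen signal after compounds were pinned into GST-Six1 plus His-tagged Eya2 (5X stock 250/500 nM) in pH 8.0 Tris/NaCl/TCEP buffer, beads added, then incubated 1 h, 37 C, dark.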
HP1b chromo inh: HP1-beta chromodomain-methylated histone interaction inhibition | P83916 | AlphaScreen HP1-beta / biotin-H3K9me3 peptide binding | Potency, µM (doses to about 114 µM), for the others: top-dose activity change, negative = inhibition, most hits filed as inhibitors | hit rate 0.56% among 390,000 | AID 540317; note: potency is the fitted concentration of half-maximal effect; nearly all actives have a fitted effect of over 70% in size
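AlphaScreen: HP1-beta (50 nM) preformed 30 min with biotin-H3(1-18)K9me3 peptide (50 nM) in PBS pH 7.4, 0.01% Tween-20. Compound added for 30 min at RT, then streptavidin donor/nickel chelate acceptor beads (10 ug/mL) for 30 min.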
G9a inh: inhibitors of human histone lysine methyltransferase G9a. G9a H3K9 monomethylation, AlphaScreen, 2 h. Q96KQ7. hit rate 8.8% among 350,000. Potency, µM (titrated, usually from 102 µM), for inactives: top-dose activity, negative = inhibition, usual class: inhibitors; note: potency is the fitted concentration of half-maximal effect; % is set by controls: 0 for no effect and ±100 for the full control effect; nearly all actives have a fitted effect of over 75% in size
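Chemiluminescent proximity detection of H3K9 monomethylation, read after 10 min bead incubation in the dark. Reaction: 20 nM G9a, 500 nM biotin-H3K9 peptide, 20 uM SAM cofactor, 2 h, room temperature, following 15 min enzyme-compound preincubation.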
* = called active by the depositor; ? = inconclusive; . = no result given; [ ] = dose if it differs, or a comment. Unless noted, calls come from the whole dose curve; as a rule, active = well fitted inhibition curve with a large enough effect; inconclusive = small, poorly fitted or top-dose-only effect; inactive = no such curve, though single readings can be large or run the other way.

SMILES | JMJD2A Tudor | CtBP-E1A blk | BAZ2B block | Six1-Eya2 blk | HP1b chromo inh | G9a inh
O=C1C(=O)c2ccccc2C(O)=C1c1ccccc1F | -23.6% | 5.4 | ? | 6.7 | -15.5% | ?
COc1cc2sc(-c3ccccc3OC)c(-c3ccc(OCCN4CCOCC4)cc3)c2cc1OC | 31.6µM* | -24.7 | . | ? | ? | .
COc1ccccc1N1CSC2=C(C#N)C(c3ccc(SC)cc3)CC(=O)N2C1 (centres undefined) | 17.8µM* | -3.3 | 50.1µM* | -4.7 | 22.4µM* | 2.24µM*
CCN1CCN(Cc2nc3ccc([N+](=O)[O-])cc3c(=O)n2-c2ccc(OC)cc2OC)CC1 | -12.0% | -1.4 | 22.6% | 2.3 | -19.5% | 29.4%
COc1ccc([C@H]2/C=C\CN(Cc3ccc(N(C)C)cc3)[C@@H](C)C(=O)N2Cc2ccc(F)cc2)cc1 | 17.8µM* | -65.1* | . | ? | ? | .
Cc1cccc(NC(=O)C(C)SCc2nc3sc(C)c(C)c3c(=O)[nH]2)n1 (centres undefined) | -24.1% | 10.8 | -19.7% | 1.9 | 32.8% | 44.7µM*
COc1ccc(C2=Nn3c(nnc3-c3cccc(OC)c3)SC2)cc1 | -25.5% | . | . | . | . | .
CCCCNC(=O)NNC(=O)COc1cc(C)cc(C)c1 | -0.3% | 6.0 | 4.2% | 0.3 | 34.6% | -2.5%[59 µM]
O=C(c1ccccc1)c1cc2ccccc2oc1=O | -15.1% | 7.5 | -0.1% | -0.3 | 26.0% | 10.7%
COc1ccc(C(=O)NC(=S)NNC(=O)CNC(=O)C2CCCCC2)cc1 | ? | 0.3 | . | 5.9 | 0.2% | 8.91µM*
Cc1ccc(/C=C/C(=O)OCC(=O)NCCN2C(=O)CSC2=O)o1 | -13.7% | -17.3 | -22.6% | 5.9 | 22.1% | 50.1µM*
CC(NC(=O)c1ccc2c(c1)sc1nc(-c3ccc(F)cc3)cn12)C12CC3CC(CC(C3)C1)C2 (centres undefined) | -8.9% | . | -16.1% | . | 40.7% | 1.4%[59 µM]
O=C(NNC(=O)c1cccs1)Nc1cccc(Cl)c1 | -7.5% | 6.8 | 11.9% | -13.1 | 37.7% | 16.5%[0.0925 µM]
Cc1occc1-c1nnc(SCc2nnc(-c3ccc(Cl)cc3)o2)n1C | -35.1%[11.4 µM] | -1.6 | -20.7% | -4.4 | ? | 79.4µM*
COC(=O)c1cc(NC(=O)CCc2c(C)nc3nc(C)nn3c2C)cc(C(=O)OC)c1 | 5.7% | . | -7.6% | . | 40.0% | 11.2%[59 µM]
Cc1cccc(C)c1-n1ncc(C(=O)N2CCN(c3ncccn3)CC2)c1C1CCN(C(=O)OC(C)(C)C)CC1 | -2.6% | . | 7.1%[57.1 µM] | . | 25.6% | -32.5%[59 µM]
N#Cc1ccc(Cl)cc1NC(=O)CNc1cccc(S(=O)(=O)N2CCCC2)c1 | -3.1% | 1.1 | 2.5% | 0.0 | 39.5% | 44.7µM*
CCn1c(SCC(=O)N2CCN(c3ccccc3F)CC2)nnc1-c1ccoc1C | 50.1µM* | -0.8 | -29.7% | -3.4 | -25.8% | ?
Cn1c(=O)c2c([nH]c(=S)n2Cc2ccc(Cl)cc2)n(C)c1=O | 5.62µM* | -9.0 | 22.4µM* | -7.4 | ? | 1.26µM*
CCOC(=O)c1ccc(NC(=S)NNC(=O)COC)cc1 | -4.8% | -0.8 | 43.7% | -6.1 | 13.1% | ?
CCOC(=O)c1ccccc1NC(=O)CSc1ncc(CO)n1Cc1ccc(C)cc1 | -25.6% | . | -29.7% | . | -7.4%[57 µM] | -36.7%[59 µM]
COC(=O)CSc1nnc(-c2cccc(NC(=O)c3ccc(C)cc3)c2)n1C | -21.9% | -5.4 | 8.0% | -5.3 | 21.0% | -47.2%
COc1ccc(-c2csc(NC(=O)Cc3ccccc3F)n2)cc1OC | ? | -9.8 | 39.8µM* | -14.8 | -7.2% | ?
Cc1cc(C(=O)COC(=O)C2=COCCO2)c(C)n1-c1ccc2c(c1)OCO2 | -23.7%[57.1 µM] | -10.0 | 50.1µM* | -12.1 | 9.2% | ?
CCc1ccc2oc(-c3ccc(NC(=O)c4cccc(Cl)c4Cl)cc3)nc2c1 | -14.4% | . | 1.7% | . | 27.2% | -17.1%[59 µM]
Cc1ccc(-c2nn(CC(=O)NC3CCCCC3)c3c2cnc2ccccc23)cc1 | -27.7% | . | -11.3% | . | -11.9% | 12.4%[59 µM]
COc1ccc(OC)c(-c2nnc(SCC(=O)NC3CCCCC3)o2)c1 | -10.6% | -4.0 | 3.5% | -14.0 | 60.2% | 44.7µM*
O=C(c1ccccc1)N1CCc2cc(CNS(=O)(=O)c3ccc(Cl)s3)ccc21 | -18.5% | . | 0.8% | . | 18.7%[57 µM] | 3.2%[59 µM]

Compound activity from PubChem.
